Unmarked numbers belong to inactive results. Activity calls are given as the source filed them.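 How the source made its calls: active means inhibition above the hit cutoff set in the earlier primary screen (cut at about 27% in these data); inactive means the rest.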

The target in the test is Protein phosphatase methylesterase 1 (Homo sapiens) (UniProt Q9Y570). Nature of the test: PME-1 inhibitor activity retest, confirmation, biochemical, fluorescence polarization, FP-Rh probe, triplicate (AID 2171).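 Further: 0% = enzyme with DMSO and 100% = wells lacking PME-1.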 The conditions noted are these: recombinant PME-1, FP-Rh probe fluorescence polarization; at 5.9 µM; stronger effect = higher value.
Sequence of Protein phosphatase methylesterase 1 (Homo sapiens) (Q9Y570 whole entry, looked up): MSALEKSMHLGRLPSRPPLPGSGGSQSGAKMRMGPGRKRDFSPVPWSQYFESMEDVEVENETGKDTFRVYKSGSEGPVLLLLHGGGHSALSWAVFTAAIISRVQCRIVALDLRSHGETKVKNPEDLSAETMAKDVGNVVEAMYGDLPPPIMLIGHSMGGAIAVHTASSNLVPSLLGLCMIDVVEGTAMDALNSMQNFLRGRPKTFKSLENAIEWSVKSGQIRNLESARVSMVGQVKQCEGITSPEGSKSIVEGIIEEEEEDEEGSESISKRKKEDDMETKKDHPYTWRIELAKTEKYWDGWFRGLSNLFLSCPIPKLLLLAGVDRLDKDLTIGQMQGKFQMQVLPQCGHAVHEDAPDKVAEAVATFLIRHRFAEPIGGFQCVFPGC
As to `O=c1[nH]n2c(=O)c3c([nH]c2c1N=Nc1cccc(Cl)c1)CCCC3`, the inhibition (in general, the drop in the measured response relative to a control, in per cent) is 61.8% (active).
Next, `CCCCn1c(NC(=O)c2ccccc2Cl)c(C#N)c2nc3ccccc3nc21`: 19.9%; `C=CCN=c1scc(-c2ccco2)n1/N=C/c1ccc(O)c(O)c1O`: -17.6%; `CC(C)Oc1ccc(CCC(=O)N/N=C/c2ccc3c(c2)OCO3)cc1`: 4.01%.
Next, `COc1ccc(-c2nc(-c3ccccc3)c(-c3cc([N+](=O)[O-])ccc3C)[nH]2)cc1O`: -4.82%.
`CCOc1ccc(N=Nc2c(=O)[nH]n3c(=O)c4c([nH]c23)CCCC4)cc1`: the inhibition is 24.8%.
Next, `CC(C)S(=O)(=O)c1csc(NC(=O)Nc2cccc([N+](=O)[O-])c2)c1Cl`: -58.5%; `COc1cc(NC(=O)c2cc3ccccc3cc2O)c(OC)cc1Cl`: 9.45%.
`O=C(c1cccs1)N1CCC(c2nc3c(nnn3Cc3ccccc3Cl)c(=O)[nH]2)CC1`: the inhibition is 25.4%.
Next, `Cc1csc(NC(=O)c2sc3nc(-c4cccs4)ccc3c2N)n1`: 42.6% (active).
For `CCCCCCC(=O)N1CCC(c2nc3c(nnn3Cc3ccccc3Cl)c(=O)[nH]2)CC1`, the inhibition was 21.9%.
Next, `O=C1c2cccc3c([N+](=O)[O-])ccc(c23)C(=O)N1c1ccc(Cl)cn1`: 34.9% (active).
Next, `Brc1ccc(N=NNc2ccccc2)cc1`: 31.4% (active); `Cc1nn(-c2ccccc2)c2sc(-c3n[nH]c(=S)o3)cc12`: 43.8% (active).
Next, `CCCCCCCCCCCCCCCC[n+]1ccc(/C=N/O)cc1`: 60.4% (active); `CCCn1c(CCC(=O)Nc2ccccc2Cc2ccccc2)nc2cc(S(=O)(=O)N3CCOCC3)ccc21`: 45.4% (active); `Nc1c(Cl)cc(-c2[nH]c3cc(C(=O)NCCO)ccc3c(=O)c2O)cc1Cl`: -9.64%.
Regarding `CCNc1ccc2noc3c2c1C(=O)c1ccccc1-3`, the inhibition was 87.6% (active).
For the molecule `COc1cc(/C=C/c2ccc3cccc(O)c3n2)c(Br)cc1O`, the inhibition was 27.5% (active).
Next, `Cc1c(C(=O)N/N=C/c2ccc(O)c(Br)c2)sc(N)c1C#N`: 49.7% (active).
Next, `Cc1[nH]n(-c2ccccc2)c(=O)c1N=Nc1c(O)cc(S(=O)(=O)N(C)C)c2ccccc12`: 74.3% (active); `COc1ccc2nc(-n3c(O)c(C4=c5ccccc5=NC4=O)[nH]c3=S)sc2c1`: 45.8% (active).
For `COC(=O)c1ccc(Sc2ccccc2NS(=O)(=O)c2ccc(C)cc2)nc1`, the inhibition was 25.9%.
Next, `Nc1cc2nsnc2cc1Br`: 34.7% (active).

The values above are taken from PubChem BioAssay.
